Assay [1] in a line: qHTS assay to identify small molecule antagonists of the peroxisome proliferator-activated receptor gamma (PPARg) signaling pathway - cell viability counter screen (AID 743194). Further: nearly all actives have a fitted effect of over 55% in size. An outline of the steps: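 PPARg-UAS-bla HEK293H cells were plated, rested 5 h at 37 C, then treated with compounds plus rosiglitazone (50 nM final) for 17 h at 37 C; viability was then read by CellTiter-Glo luminescence after 30 min at room temperature.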
For orientation: qHTS replaces the single test concentration by a dilution series.

The target in assay [2] is Peroxisome proliferator-activated receptor gamma (Homo sapiens) (UniProt P37231). Description: qHTS assay to identify small molecule antagonists of the peroxisome proliferator-activated receptor gamma (PPARg) signaling pathway (AID 743191; calls by dose curve; further: nearly all actives have a fitted effect of over 30% in size; further: potency means the concentration at half of the fitted maximal effect). An outline of the steps:
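GeneBLAzer PPARg UAS-bla HEK293H cells carrying a UAS-driven beta-lactamase reporter were plated at 3000 cells/well, preincubated 5 h at 37C, then given compound for 17 h at 37C; LiveBLAzer B/G FRET substrate was read after 1 h at room temperature.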

Assay [3] can be described thus: qHTS assay for small molecule agonists of the antioxidant response element (ARE) signaling pathway - cell viability counter screen (AID 743203; calls by dose curve; further: nearly all actives have a fitted effect of over 55% in size; further: potency means the concentration at half of the fitted maximal effect). In outline:
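ARE-bla HepG2 cells were plated, rested 5 h at 37C/5% CO2, then exposed to compounds in DMSO for 16 h. Viability was read as CellTiter-Glo luminescence after 30 min at room temperature, in the same wells as the ARE screen.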

Assay [4] in a line: qHTS assay for small molecule activators of the heat shock response signaling pathway - cell viability counter screen (AID 743209). Further: nearly all actives have a fitted effect of over 50% in size. Further: potency means the concentration at half of the fitted maximal effect. In outline:
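HSE-bla HeLa cells plated overnight, then exposed to Tox21 compounds (23 nL in DMSO) for 5 h at 37 C. After the bla reporter read, CellTiter-Glo was added in the same wells and luminescence read after 30 min at room temperature.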

A short description of assay [5]: qHTS assay for small molecule activators of the heat shock response signaling pathway (AID 743210; active means well fitted activation curve with a large enough effect in the signal ratio in the repeat runs, with a control signal flat, not every such curve was filed as active; the % refers to the signal ratio;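 further: HeLa cells with beta-lactamase reporter driven by heat shock elements; series mostly up to about 63 µM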). In outline:
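Reporter gene assay: HeLa cells stably bearing an HSE-bla construct, compound treatment 5 h at 37 C, LiveBLAzer substrate 2.5 h at RT, fluorescence intensity.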

Assay [6] in a line: qHTS assay to identify small molecule agonists of the peroxisome proliferator-activated receptor delta (PPARd) signaling pathway - cell viability counter screen (AID 743211). Further: nearly all actives have a fitted effect of over 55% in size. Further: potency means the concentration at half of the fitted maximal effect. In outline: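 qHTS cell viability: PPARd-bla HEK293H; 17 h cpd, 37C; CellTiter-Glo, luminescence at 30 min RT.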
A short description of assay [7]: qHTS assay for small molecule agonists of the antioxidant response element (ARE) signaling pathway (AID 743202; active means well fitted activation curve with a large enough effect in the signal ratio in the repeat runs, not every such curve was filed as active; the % refers to the signal ratio). An outline of the steps:
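Compounds delivered in DMSO to ARE-bla HepG2 cells (2,000 cells/well, pre-incubated 5 h) and left 16 h at 37 C. LiveBLAzer B/G FRET substrate then added for 2 h at RT before fluorescence reading.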

Results filed as inconclusive are left out. Calls of active or inactive are those of the source. Unless noted, the call rests on the fitted dose curve; in most records, active means well fitted curve in the direction sought with a large enough effect in the repeat runs; inconclusive means weak or mixed curves; inactive means no such curve, though single readings can be large; an effect the other way counts as inactive or inconclusive.

Chain of Peroxisome proliferator-activated receptor gamma (Homo sapiens) (P37231 whole entry, looked up): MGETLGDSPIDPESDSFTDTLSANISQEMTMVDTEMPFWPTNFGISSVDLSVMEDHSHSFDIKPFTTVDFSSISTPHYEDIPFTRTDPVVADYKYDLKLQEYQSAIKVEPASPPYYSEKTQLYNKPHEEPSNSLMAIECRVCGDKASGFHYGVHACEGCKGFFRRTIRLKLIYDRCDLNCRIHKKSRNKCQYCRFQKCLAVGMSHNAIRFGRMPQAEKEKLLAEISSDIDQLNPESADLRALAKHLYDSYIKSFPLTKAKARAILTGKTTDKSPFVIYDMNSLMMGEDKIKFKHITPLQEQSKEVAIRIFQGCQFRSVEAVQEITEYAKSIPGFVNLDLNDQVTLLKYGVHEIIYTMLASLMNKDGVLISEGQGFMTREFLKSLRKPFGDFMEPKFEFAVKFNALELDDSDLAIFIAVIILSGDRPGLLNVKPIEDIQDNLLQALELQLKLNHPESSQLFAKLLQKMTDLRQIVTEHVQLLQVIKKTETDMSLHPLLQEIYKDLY

Regarding `O=C(N/N=C/c1ccccc1O)c1ccncc1`, the Potency entry in assay [1] is “inactive”.

Regarding `CN(C)CCCOC1(Cc2ccccc2)CCCCCC1`, the Potency entry in assay [2], in assay [1], in assay [3], in assay [4], in assay [5] and in assay [6] was “inactive” throughout.

For `NC(=O)C1(N2CCCCC2)CCN(CCCN2c3ccccc3CCc3ccc(Cl)cc32)CC1`, the values for the Potency in assay [3] and in assay [6] were 16.8 µM (active) and 11.9 µM (active), respectively.

For `CC[C@@]1(O)C(=O)OCc2c1cc1n(c2=O)Cc2c-1nc1ccccc1c2/C=N/OC(C)(C)C`, the Potency was 0.335 µM (active) in assay [3], 0.473 µM (active) in assay [4] and 11.9 µM (active) in assay [6].

Consider `Clc1ccc(C(Cn2ccnc2)OCc2ccc(Sc3ccccc3)cc2)c(Cl)c1` (centres undefined), for which the Potency in assay [6] is 29.8 µM (active).

For `CC(C)(C)c1ccc(C(=O)O)cc1`, the Potency result in assay [7], in assay [3], in assay [4], in assay [5] and in assay [6] was “inactive” throughout.

Take `O=c1cc(-c2ccc(O)cc2)oc2cc(O)cc(O)c12`: the values for the Potency in assay [2] and in assay [4] were 21.9 µM (active) and 12.3 µM (active), respectively. Moreover, the Potency result in assay [1], in assay [3], in assay [5] and in assay [6] was “inactive” each time.

Values taken from PubChem BioAssay (Tox21).
